HIF-2a block = HIF-2a reporter inhibitors, primary screen, luminescence, 786-0 RCC cells; 786-0 RCC cells HIF-2a reporter, luciferase luminescence, overnight; inhibition, % at 18.8 µM; 360,000 compounds, 0.72% hits;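 active = inhibition of the luminescence signal of 40% or more relative to plate controls, in a single-dose primary screen at 18.75 µM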
Peg3 promoter = Peg3 promoter-driven luciferase inhibitors, primary screen, cell-based, HeLa, luciferase luminescence; HeLa PEG-Prom luciferase reporter, overnight; inhibition, % at 20 µM; 360,000 compounds, 1.7% hits;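 active = inhibition of at least 50% at 20 µM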
TWEAK Fn14 block = inhibitors of TWEAK-Fn14 signaling, primary screen, luciferase reporter cells, uHTS; TWEAK-stimulated Fn14 reporter cells, luciferase luminescence, 8 h; 360,000 compounds, 2% hits; inhibition, % at 10 µM; AID 1159606, 2016; in the data active = inhibition above about 50%
KKLEB cytotox = cytotoxicity in KKLEB CF airway cells, primary screen, cytotoxicity control for CF NF-kB inhibitor project, cell-based, uHTS, fluorescence assay plates. KKLEB CF airway cells viability, ATPlite luminescence, overnight; active compounds read low; cells stimulated with P. aeruginosa culture filtrate. activity change (cytotoxicity), % at 5 µM. 360,000 compounds, 0.36% hits. AID 602141, 2011;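 active = corrected activity change at or below -50% at 5 µM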
TROY NFkB inh = inhibitors of TROY-driven NF-kB signaling, primary screen, Q293 LMP1-TROYcd cells, NF-kB luciferase, uHTS; Q293 LMP1-TROYcd NF-kB luciferase reporter, 4 h; inhibition, % at 10 µM; 360,000 compounds, 0.98% hits;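 active = compounds whose plate-normalised and pattern-corrected inhibition of the luciferase reporter signal at the single screening dose is 50% or more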
CF NFkB block = inhibitors of PAF-induced NF-kB signaling, primary screen, cell-based, GFP fluorescence, uHTS. KKLEB NF-kB-GFP reporter, GFP fluorescence overnight. inhibition, % at 5 µM. 360,000 compounds, 0.86% hits. AID 588850, 2011;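 active = at least 50% inhibition at 5 µM, scaled per plate between neutral and stimulator controls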;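 note: PAF is a Pseudomonas aeruginosa culture filtrate used as stimulus; plate controls were PAF-stimulated DMSO wells for no effect and unstimulated DMSO wells for full effect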
* hit, by the source's call; / = no result shown. Sampled rows, rich in hits. Any-hit rate of the full collection: about 4%.

SMILES	HIF-2a block	Peg3 promoter	TWEAK Fn14 block	KKLEB cytotox	TROY NFkB inh	CF NFkB block
Cc1nc2c(C(=O)NCCC(C)C)c[nH]n2c(=O)c1Cc1ccccc1F	-13	42	16	-28	69*	3
CC1CCCC(NC(=O)Cn2cc(Br)ccc2=O)C1C (configuration not stated)	-2	6	8	11	-7	-2
C[C@H]1CN([C@@H](C)CO)S(=O)(=O)c2ccc(Br)cc2O[C@@H]1CN(C)S(=O)(=O)c1ccccc1F	-5	4	11	16	14	-21
O=C1/C(=C/c2cccnc2)SC(=S)N1C1CCS(=O)(=O)C1 (configuration not stated)	53*	28	65*	-13	17	72*
COc1ccc(C/C(N)=N/OC(=O)c2ccc(Cl)cc2)cc1	-2	3	-10	9	-65	-14
COc1cc(/C=C(/C#N)c2nc3ccccc3[nH]2)ccc1OCC(=O)Nc1ccccc1C	14	104*	-39	3	-2	-21
O=C(CO)c1c[nH]c2ccccc12	19	107*	2	-6	15	17
COc1ccc(S(=O)(=O)N2CCCC2C(=O)Nc2ccc(C)cc2)cc1 (configuration not stated)	0	-4	-12	6	8	-15
O=C(N/N=C/c1cc([N+](=O)[O-])ccc1O)C12CC3CC(CC(C3)C1)C2	17	37	-10	-22	-15	24
C=CCN=C(NC#N)SCC(=O)c1cccc(OC)c1	-178	-172	20	-20	-24	61*
COc1ccc(-c2nc3c4ccccc4ccn3c2Cc2ccccc2)cc1OC	-251	-167	-3	-2	-25	-67
CCC1CCCCN1CCCNC(=O)c1cc2c(=O)oc3ccc(C)cc3c2s1 (configuration not stated)	-3	0	-32	1	-23	-7
COc1ccc(C2CC(c3ccccc3OC(=O)/C=C/c3ccccc3)=NN2C(C)=O)cc1 (configuration not stated)	-102	-52	-4	6	-8	-7
O=C(c1cc(COc2ccc(F)c(F)c2)on1)N1CCN(C/C=C/c2ccccc2)CC1	-111	-52	-15	-6	9	0
COc1ccc2c(CC(=O)Nc3ncc(C)s3)coc2c1	-238	65*	35	-7	8	26
Cc1ccc(C)c(OCCn2cc(C(=O)O)c3ccccc32)c1	16	16	16	-3	7	-2
COc1ccccc1-n1cnc2cc(NCc3ccccn3)ccc21	-122	-49	52*	-7	56*	9
COc1ccc(C2(c3ccc(OC)cc3)NC(=O)N(CC(=O)Nc3ccccc3C(F)(F)F)C2=O)cc1	14	7	4	6	-7	-1
CC(=O)Oc1cccc(N2C(=O)c3cccc4c([N+](=O)[O-])ccc(c34)C2=O)c1	26	29	-91	-8	27	35
Cc1cc(Cn2nc(C(=O)NCc3cccc(C(F)(F)F)c3)cc2-c2ccccc2)on1	16	-5	-14	-36	4	17
CC(/C=C1\SC(=S)N(c2ccc(C(=O)O)cc2)C1=O)=C\c1ccccc1	51*	17	58*	1	45	-10
COc1ccc(C[C@H]2CN3C(=NC[C@H]3Cc3ccccc3)N2CCNC(=O)c2ccc(C)c(Br)c2)cc1	5	95*	-34	-9	6	33
CCC(=O)N(C)C[C@H]1Oc2cc(Br)ccc2S(=O)(=O)N([C@@H](C)CO)C[C@H]1C	4	-3	-23	-9	-14	11
Cc1nn(Cc2ccccc2Cl)c2sc(C(=O)Nc3ccccc3N3CCOCC3)cc12	5	34	61*	-14	13	28
COc1ccc(C(=O)c2ccc(Cl)c([N+](=O)[O-])c2)cc1	25	19	20	-44	23	64*
SMILES	HIF-2a block	Peg3 promoter	TWEAK Fn14 block	KKLEB cytotox	TROY NFkB inh	CF NFkB block
COC(=O)c1ccccc1NC(=O)c1ccc(COc2ccc(C)c(C)c2)o1	-37	-40	81*	-7	/	2
COc1ccc(OC)c(NC(=O)Nc2c(O)ccc3ccccc23)c1	-19	-1	24	4	31	-9
Cc1ccc(NC(=O)Cc2cc(C(=O)O)c3ccccc3n2)c(C)c1	-23	44	52*	16	43	41
CN(C)S(=O)(=O)c1cccc(NC(=S)NC23CC4CC(CC(C4)C2)C3)c1	19	27	62*	13	9	-3
COc1cc(NCc2ccccc2O)c2ncccc2c1	-31	-38	15	-5	6	1
O=C(Nc1nc(-c2cccs2)c(C(=O)C(F)(F)F)s1)c1ccco1	-9	13	-8	-11	14	10
O=S(=O)(NC(=NC1CCCCC1)c1ccccc1)c1ccccc1	16	8	12	-5	1	-2
Cc1cc(C)c2oc(C(=O)Nc3ccc(S(=O)(=O)Nc4nccs4)cc3)cc(=O)c2c1	-6	-6	73*	-14	1	9
COc1ccc(N=Nc2ccc3ccccc3c2)c(O)c1	-75	-153	81*	-19	63*	-14
COc1cccc(C=C2Cc3ccccc3C2=O)c1	-156	-123	-11	-11	-36	-26
COc1cc(/C=C2\SC(=S)N(CCC(=O)N3CCN(C)CC3)C2=O)cc(OC)c1OC	0	17	-16	3	-1	10
CC(C)C[C@@H](CN1CCC[C@@H]1CN1C(=S)NC[C@@H]1Cc1ccc(O)cc1)N1C[C@H](Cc2ccc(O)cc2)N(CC2CCCCCC2)C1=S	-31	80*	30	-2	7	29
COc1cc(C2Nc3ccccc3C(=O)N2c2ccc3c(c2)OCCO3)ccc1OCC(C)C (configuration not stated)	-84	30	67*	-21	24	-9
CS(=O)(=O)N1Cc2ccccc2CC1C(=O)OCC(=O)NCCc1ccc(S(N)(=O)=O)cc1 (configuration not stated)	-1	-3	12	-3	6	11
CCOC(=O)C1(C)CCCN1C(=O)c1csnn1 (configuration not stated)	-6	8	16	5	6	10
COc1cc(/C=N/NC(=O)c2ccccn2)ccc1OC(=O)c1cccs1	-144	-117	-1	13	-34	-15
Cc1ccc(S(=O)(=O)c2nc(Cc3ccccc3)oc2N2CCOCC2)cc1	11	11	7	13	7	-41
Cc1ccc(CN(CC(=O)NC2CCCC2)C(=O)c2csnn2)cc1	5	2	24	3	7	-7
O=C(COc1ccc(Cl)cc1)N(Cc1ccccc1)c1nc(-c2ccccc2)cs1	13	55*	0	-2	-20	3

Screens (PubChem BioAssay)
